# BAZ2B block: inhibitors of human BAZ2B bromodomain; AlphaScreen BAZ2B-H3K14Ac peptide displacement; 360,000 compounds, 4.4% hits; Potency, µM (top dose mostly 114 µM), without a hit: at the highest dose activity change, negative = inhibition, most hits filed as inhibitors; Q9UIF8; note: potency is the fitted concentration of half-maximal effect; % is set by controls: 0 for no effect and ±100 for the full control effect; nearly all actives have a fitted effect of over 60% in size
#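 BAZ2B (50 nM) with biotin-H3(5-23)K14Ac peptide (50 nM) in PBS pH 7.4, 0.01% Tween-20, preformed 30 min, then compound 30 min at room temperature; top concentration 110uM. AlphaScreen streptavidin donor/nickel chelate acceptor beads (10 ug/mL final), 20 min dark, signal read.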
# G9a block: inhibitors of human histone lysine methyltransferase G9a; 350,000 compounds, 8.8% hits; G9a H3K9 monomethylation, AlphaScreen, 2 h; Potency, µM (highest dose often 102 µM), for the others: at the top dose activity, negative = inhibition, actives largely listed as inhibitors; AID 504332; note: potency is the fitted concentration of half-maximal effect; % is set by controls: 0 for no effect and ±100 for the full control effect; nearly all actives have a fitted effect of over 75% in size
# Target sequence (Q96KQ7 913-1193 limits assumed): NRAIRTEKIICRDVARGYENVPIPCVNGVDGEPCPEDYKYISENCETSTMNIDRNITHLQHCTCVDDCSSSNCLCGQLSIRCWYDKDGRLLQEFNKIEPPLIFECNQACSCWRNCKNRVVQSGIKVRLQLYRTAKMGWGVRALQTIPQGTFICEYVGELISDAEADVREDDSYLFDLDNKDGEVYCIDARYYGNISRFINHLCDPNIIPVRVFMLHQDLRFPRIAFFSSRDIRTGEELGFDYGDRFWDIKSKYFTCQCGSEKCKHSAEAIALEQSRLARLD
#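 AlphaScreen read-out: biotin-H3K9 peptide (500 nM) methylation by 20 nM enzyme with 20 uM SAM, 2 h at room temperature after 15 min compound preincubation; anti-monomethyl H3K9 antibody plus donor/acceptor beads, 10 min dark.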
# HP1b binding inh: HP1-beta chromodomain-methylated histone interaction inhibition; Potency, µM (doses to about 114 µM), for the others: at the highest dose activity change, negative = inhibition, hits mostly inhibitors; 390,000 compounds, 0.56% hits; P83916; AID 540317; AlphaScreen HP1-beta / biotin-H3K9me3 peptide binding; note: potency is the fitted concentration of half-maximal effect; nearly all actives have a fitted effect of over 70% in size
# Target sequence (P83916 whole entry, looked up): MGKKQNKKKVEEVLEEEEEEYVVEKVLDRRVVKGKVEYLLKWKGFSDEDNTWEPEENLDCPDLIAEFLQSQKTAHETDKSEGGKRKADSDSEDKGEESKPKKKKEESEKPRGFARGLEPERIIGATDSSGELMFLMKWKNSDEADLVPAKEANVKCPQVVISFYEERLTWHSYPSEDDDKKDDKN
#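 HP1-beta protein (50 nM final) preincubated 30 min at room temperature with biotinylated H3(1-18)K9me3 peptide (50 nM) in PBS pH 7.4, 0.01% Tween-20, then compound added for 30 min. AlphaScreen streptavidin donor/nickel chelate acceptor beads (10 ug/mL final), 30 min dark, luminescence read.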
# JMJD2A Tudor: blocks the human JMJD2A Tudor domain | O75164 | 390,000 compounds, 4.4% hits | AlphaScreen JMJD2A-Tudor / H3K4me3 peptide binding | Potency, µM (top dose mostly 114 µM), inactives show top-dose activity change, negative = inhibition, hits mostly inhibitors; note: potency is the fitted concentration of half-maximal effect; % is set by controls: 0 for no effect and ±100 for the full control effect; nearly all actives have a fitted effect of over 50% in size
# CtBP-E1A blk: inhibitors of CtBP/E1A interaction | 340,000 compounds, 0.49% hits | AlphaScreen GST-E1A/His-CtBP binding, 1536-well; hits give low values | AID 651724 | activity change, % (test concentration not listed); in the data active = activity change below about -65%; inconclusive = mostly about -30% to -63%; note: % is set by controls: 0 for no effect and ±100 for the full control effect
#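 GST-E1A and His-tagged CtBP (125 nM each as 5X stock) were preincubated with pin-transferred compound for 2 h at 37 °C in the dark, then glutathione donor and nickel acceptor beads were added for 1 h before AlphaScreen reading.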
# Six1-Eya2 blk: inhibitors of human Six1/Eya2 interaction; 360,000 compounds, 0.56% hits; activity change, % (no concentration beside the values); AlphaScreen GST-Six1/His-Eya2 binding, biochemical; hits give low values; Q15475+O00167; AID 651725; in the data active = activity change below about -65%; inconclusive = mostly about -30% to -63%; note: % is set by controls: 0 for no effect and ±100 for the full control effect
#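 GST-Six1 + His-Eya2 (5X stock: 250/500 nM); Tris pH 8.0, 300 mM NaCl, 0.05% BSA, 0.02% Tween 20; GSH donor/Ni acceptor beads; 1 h 37 °C dark; AlphaScreen readout.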
# * marks the source's active call; other numbers are inactive results; ? = inconclusive; . = no result shown; [ ] = remark or other dose. This is a sample that favours compounds with a hit; in the whole collection about 10% have one here. Unless noted, calls come from the whole dose curve; as a rule, active = well fitted inhibition curve with a large enough effect; inconclusive = small, poorly fitted or top-dose-only effect; inactive = no such curve, though single readings can be large or run the other way.
SMILES,BAZ2B block,G9a block,HP1b binding inh,JMJD2A Tudor,CtBP-E1A blk,Six1-Eya2 blk
COc1ccc(/C=C2/SC(=S)N(CCCC(=O)N3CCN(C)CC3)C2=O)cc1,32µM*,?,?,?,-10,-18
Cc1cccc(NC(=O)c2cc(-c3ccco3)nc3ccccc23)n1,?,32µM*,34%,-26%,5,2
CCOC(=O)CSc1nc2sc3c(c2c(=O)n1-c1ccc(C)cc1)CCN(C)C3,-10%,?,8%,-28%,?,-18
O=C(CN(Cc1cccs1)C(=O)c1csnn1)NC1CCCC1,13%,-9%[59 µM],?,79µM*,3,3
O=C(Nc1nccs1)c1ccc2nccnc2c1,-2%,-12%,-22%,79µM*,?,?
Cc1ccc(-c2nc3cc(C(C)C)ccc3o2)cc1NC(=O)c1cc([N+](=O)[O-])ccc1N1CCOCC1,89µM*,-26%[59 µM],26%,-19%,.,.
Cc1nc(SCc2ccccc2Cl)c(C#N)c(C)c1C,1%,50%[59 µM],104%,69%,.,.
CCCC1(C(=O)OCC)NC(c2ccc(N(C)C)cc2)C2C(=O)N(c3ccc(F)cc3)C(=O)C21 (stereo not given),-38%,2.5µM*,-20%,-35%,-20,?
CCNC(=O)C[C@@H]1C=C[C@@H](NS(=O)(=O)c2ccc(F)cc2)[C@@H](CO)O1,.,.,.,.,-15,4
Cc1ccc(N(O)C(=O)NCCCCNC(=O)N(O)c2ccc(C)cc2)cc1,-28%,79µM*,16%,?,1,4
COc1cccc(OC)c1OCCCCN1CCC(Cc2ccccc2)CC1,28µM*,13µM*,?,3.2µM*,-1,-3
COc1ccc(CCNc2ccncn2)cc1OC,-2%,-12%,29%,-10%,8,-1
CCOC(=O)CC1(C)Oc2cc(Cl)ccc2N1S(=O)(=O)c1ccc(C)cc1 (stereo not given),.,.,.,.,-1,18
Cc1ccnc(Nc2nc(-c3sc(C)nc3C)cs2)c1,.,.,?,79µM*,-30,-22
O=C(C[C@H]1C/C=C\CC[C@H](Cc2ccc(F)cc2)C(=O)OCCNC1=O)NCCO,.,.,46%,3%,.,1
CCOc1ccc2cc(C3CC(c4ccco4)=NN3S(=O)(=O)c3ccccc3)c(Cl)nc2c1 (stereo not given),?,10µM*,-7%,-34%,12,-8
COc1ccccc1CNc1ccc(CNc2ncn[nH]2)cc1,?,-45%,20%,?,-15,6
CCOc1cc(CNc2ccc3c(c2)CCC3)ccc1O,-37%,8.9µM*,-18%,79µM*,-6,-5
Cc1[nH]c2ccc(F)cc2c1CCN(Cc1ccco1)C(=S)NC(C)(C)C,.,?,18%,?,-9,-23
Cc1c(-n2c(O)c(C3=c4ccccc4=NC3=O)sc2=S)c(=O)n(-c2ccccc2)n1C,-31%,45µM*,-12%,-6%,-7,3
Cc1ccccc1C(=O)NC(=S)NCc1ccccc1,-5%,13%[0.501 µM],76%,14%,4,3
CC(=O)Nc1cccc(OCc2cccc(C3Nc4ccccc4C(=O)N3Cc3ccco3)c2)c1 (stereo not given),.,.,.,32µM*,.,.
CN(/N=C/c1ccccc1O)C(=S)c1ccccc1,?,.,-5%,?,-19,?
CC1(C(=O)NS(=O)(=O)c2cccc(OC(F)F)c2)CCN1C(=O)Cc1ccccc1 (stereo not given),.,.,.,.,5,10
O=C(O)c1ccc2c(c1)[C@@H]1C=CC[C@@H]1[C@H](c1ccccn1)N2,.,.,?,6.3µM*,-16,-77*
SMILES,BAZ2B block,G9a block,HP1b binding inh,JMJD2A Tudor,CtBP-E1A blk,Six1-Eya2 blk
COC(C(=O)N/N=C(\C)CC(=O)Nc1ccc(N(C)C)cc1)c1ccccc1 (stereo not given),-21%,16µM*,11%,-26%,-3,-12
Cc1ccc(/C=N\NC(=O)Cc2cccn2C)o1,.,28µM*,8%,-3%[57.1 µM],-16,-9
Cc1ccc(S(=O)(=O)N2CCCc3cc(NS(=O)(=O)c4ccc(C)c(C)c4)ccc32)cc1,-19%,-6%[59 µM],5%,-25%,.,.
CN1CCC2(CC1)N=C(c1ccc(F)cc1)C(=S)N2C(=O)c1ccccc1,9%,22µM*,?,?,0,4
CCN(CC)S(=O)(=O)c1ccc(NCCc2ccccn2)nc1,-19%,20%,9%,-15%,0,9
NC(=O)c1cc2c3ccccc3ccn2c1-c1ccccc1,32µM*,35µM*,?,32µM*,.,-28
CC(C)CSc1oc(-c2ccco2)nc1S(=O)(=O)c1ccc(Br)cc1,-1%,10%[59 µM],46%,17%,.,.
CC(=O)Nc1sc(N/N=C/c2ccccc2F)nc1-c1ccc(C)cc1,-39%,14µM*,-12%,?,.,0
Cc1cccc(NC(=O)CSc2nnc3c4ccccc4n(C)c3n2)c1,3%,2%[59 µM],48%,3%,.,.
CC(Sc1ccc2nnc(-c3ccc(F)cc3)n2n1)C(=O)O (stereo not given),-11%,3.5µM*,-16%,?,-14,5
Cc1cc(NS(=O)(=O)c2ccc(NC(=O)/C=C/c3ccccc3)cc2)nc(C)n1,.,.,25%,-10%,-4,-9
CC(=O)/C(N=Nc1c(C)n(C)n(-c2ccccc2)c1=O)=C(\C)O,?,-8%,49%,-4%,-5,-16
CCOc1cc(/C=C2\N=C(C)OC2=O)cc(Cl)c1OCC(=O)OC,.,.,-20%,-10%,4,-1
Cc1ccc(CNC(=O)CCCCCn2c(=O)c3sccc3n(CC(=O)C(C)(C)C)c2=O)cc1,2%,-4%[59 µM],51%,0%,.,.
COc1ccc(N2CCC(CNC(=S)Nc3cccc(C)c3)C2)cc1 (stereo not given),13µM*,?,?,45µM*,?,?
Cc1cccc(NC(=O)CN2C(=O)N/C(=C\c3ccccc3OCc3ccc(C(=O)O)cc3)C2=O)c1,71µM*,-51%[59 µM],?,?,-8,-13
Cc1ccc(CNC(=O)C2CCCN2C(=O)Nc2cccc(Cl)c2)cc1 (stereo not given),-4%,.,25%,2%,5,-1
NS(=O)(=O)c1ccc(CCNC(=O)CSc2nc3ccsc3c(=O)n2CC2CCC(C(=O)O)CC2)cc1 (stereo not given),-6%,9%,30%,5%,.,0
